# The supplement of paper PMC8728848
# The entries come from a sample that favours the strongest signals as a whole.
# What was measured:
# Test in all cases: glycan array binding signal (z-score within array); higher = stronger binding
# Details in all cases: glycan notation: IUPAC condensed, linker removed
# [1] = biological target: Fuc(a1-2)Gal(b1-3)GalNAc(b1-4)[Neu5Ac(a2-3)]Gal(b1-4)Glc
# Outline: (§1)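 Glycan array data were curated from 3228 arrays in the Consortium for Functional Glycomics database and kept only where the protein sequence was available. Glycan names were converted to IUPAC-condensed notation, and columns mapping to the same glycan were averaged. The binding signal is a within-array Z-score, averaged across arrays of the same protein sequence at different concentrations or buffers and across linkers. Negative Z-scores can be read as non-binding.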
# [2] = biological target: Fuc(a1-2)Gal(b1-3)GlcNAc(b1-3)[Neu5Ac(a2-6)Gal(b1-4)GlcNAc(b1-6)]Gal(b1-4)Glc
# Outline: as §1
# [3] = biological target: Fuc(a1-2)Gal(b1-4)GlcNAc(b1-3)Gal(b1-4)GlcNAc(b1-2)Man(a1-3)[Fuc(a1-2)Gal(b1-4)GlcNAc(b1-3)Gal(b1-4)GlcNAc(b1-2)Man(a1-6)]Man(b1-4)GlcNAc(b1-4)GlcNAc
# Outline: as §1
# [4] = biological target: Fuc(a1-2)Gal(b1-4)[Fuc(a1-3)]GlcNAc(b1-3)Gal(b1-4)[Fuc(a1-3)]GlcNAc
# Outline: as §1
# [5] = biological target: Fuc(a1-2)Gal3S(b1-4)GlcNAc
# Outline: as §1
# [6] = biological target: Fuc(a1-2)[Gal(a1-3)]Gal(b1-4)GlcNAc(b1-3)[Fuc(a1-2)[Gal(a1-3)]Gal(b1-4)GlcNAc(b1-6)]GalNAc
# Outline: as §1
# [7] = biological target: Fuc(a1-2)[GalNAc(a1-3)]Gal(b1-3)GalNAc(a1-3)[Fuc(a1-2)]Gal(b1-4)GlcNAc
# Outline: as §1
# [8] = biological target: Fuc(a1-2)[GalNAc(a1-3)]Gal(b1-3)GlcNAc(b1-6)GalNAc
# Outline: as §1
# [9] = biological target: Fuc(a1-3)[Gal(b1-4)]GlcNAc(b1-6)GalNAc
# Outline: as §1
# [10] = biological target: Fuc(a1-3)[Gal3S(b1-4)]GlcNAc6S
# Outline: as §1
# Fuc(a1-4)GlcNAc = biological target: Fuc(a1-4)GlcNAc
# Outline: as §1
# [11] = biological target: Gal(a1-3)[Gal(a1-4)]Gal(b1-4)GlcNAc
# Outline: as §1
# Gal(a1-4)Gal(b1-4)GlcNAc = biological target: Gal(a1-4)Gal(b1-4)GlcNAc
# Outline: as §1
# Gal(b1-3)GlcNAc = biological target: Gal(b1-3)GlcNAc
# Outline: as §1
# [12] = biological target: Gal(b1-3)GlcNAc(a1-3)Gal(b1-4)GlcNAc
# Outline: as §1
# [13] = biological target: Gal(b1-3)GlcNAc(b1-2)Man(a1-3)[Gal(b1-3)GlcNAc(b1-2)Man(a1-6)]Man(b1-4)GlcNAc(b1-4)GlcNAc
# Outline: as §1
# [14] = biological target: Gal(b1-3)GlcNAc(b1-3)Gal(b1-4)GlcNAc(b1-3)Gal(b1-4)GlcNAc(b1-2)[Gal(b1-3)GlcNAc(b1-3)Gal(b1-4)GlcNAc(b1-3)Gal(b1-4)GlcNAc(b1-6)]Man(a1-6)[Gal(b1-3)GlcNAc(b1-3)Gal(b1-4)GlcNAc(b1-3)Gal(b1-4)GlcNAc(b1-2)Man(a1-3)]Man(b1-4)GlcNAc(b1-4)[Fuc(a1-6)]GlcNAc
# Outline: as §1
# [15] = biological target: Gal(b1-4)GlcNAc(b1-2)Man(a1-3)Man(b1-4)GlcNAc(b1-4)GlcNAc
# Outline: as §1
# [16] = biological target: Gal(b1-4)GlcNAc(b1-2)Man(a1-6)[GlcNAc(b1-2)Man(a1-3)]Man(b1-4)GlcNAc(b1-4)GlcNAc
# Outline: as §1
# [17] = biological target: Gal(b1-4)GlcNAc(b1-3)Gal(b1-4)GlcNAc(b1-2)Man(a1-3)[Gal(b1-4)GlcNAc(b1-3)Gal(b1-4)GlcNAc(b1-2)Man(a1-6)]Man(b1-4)GlcNAc(b1-4)[Fuc(a1-6)]GlcNAc
# Outline: as §1
# [18] = biological target: Gal(b1-4)GlcNAc(b1-3)Gal(b1-4)GlcNAc(b1-3)Gal(b1-4)GlcNAc(b1-2)Man(a1-3)[Gal(b1-4)GlcNAc(b1-3)Gal(b1-4)GlcNAc(b1-3)Gal(b1-4)GlcNAc(b1-2)Man(a1-6)]Man(b1-4)GlcNAc(b1-4)GlcNAc
# Outline: as §1
# [19] = biological target: Gal(b1-4)GlcNAc(b1-3)Gal(b1-4)GlcNAc(b1-3)Gal(b1-4)GlcNAc(b1-3)Gal(b1-4)GlcNAc(b1-2)Man(a1-3)[Gal(b1-4)GlcNAc(b1-3)Gal(b1-4)GlcNAc(b1-3)Gal(b1-4)GlcNAc(b1-3)Gal(b1-4)GlcNAc(b1-2)Man(a1-6)]Man(b1-4)GlcNAc(b1-4)GlcNAc
# Outline: as §1
# [20] = biological target: Gal(b1-4)GlcNAc(b1-3)Gal(b1-4)GlcNAc(b1-3)Gal(b1-4)GlcNAc(b1-3)Gal(b1-4)GlcNAc(b1-2)[Gal(b1-4)GlcNAc(b1-3)Gal(b1-4)GlcNAc(b1-3)Gal(b1-4)GlcNAc(b1-3)Gal(b1-4)GlcNAc(b1-6)]Man(a1-6)[Gal(b1-4)GlcNAc(b1-3)Gal(b1-4)GlcNAc(b1-3)Gal(b1-4)GlcNAc(b1-3)Gal(b1-4)GlcNAc(b1-2)Man(a1-3)]Man(b1-4)GlcNAc(b1-4)[Fuc(a1-6)]GlcNAc
# Outline: as §1
# [21] = biological target: Gal(b1-4)GlcNAc(b1-3)Gal(b1-4)GlcNAc(b1-3)Gal(b1-4)GlcNAc(b1-3)Gal(b1-4)GlcNAc(b1-3)Gal(b1-4)GlcNAc(b1-2)Man(a1-3)[Gal(b1-4)GlcNAc(b1-3)Gal(b1-4)GlcNAc(b1-3)Gal(b1-4)GlcNAc(b1-3)Gal(b1-4)GlcNAc(b1-3)Gal(b1-4)GlcNAc(b1-2)Man(a1-6)]Man(b1-4)GlcNAc(b1-4)GlcNAc
# Outline: as §1
# [22] = biological target: Gal(b1-4)GlcNAc(b1-3)Gal(b1-4)GlcNAc(b1-3)Gal(b1-4)GlcNAc(b1-3)Gal(b1-4)GlcNAc(b1-3)Gal(b1-4)GlcNAc(b1-2)[Gal(b1-4)GlcNAc(b1-3)Gal(b1-4)GlcNAc(b1-3)Gal(b1-4)GlcNAc(b1-3)Gal(b1-4)GlcNAc(b1-3)Gal(b1-4)GlcNAc(b1-6)]Man(a1-6)[Gal(b1-4)GlcNAc(b1-3)Gal(b1-4)GlcNAc(b1-3)Gal(b1-4)GlcNAc(b1-3)Gal(b1-4)GlcNAc(b1-3)Gal(b1-4)GlcNAc(b1-2)Man(a1-3)]Man(b1-4)GlcNAc(b1-4)[Fuc(a1-6)]GlcNAc
# Outline: as §1
# [23] = biological target: Gal(b1-4)GlcNAc(b1-6)GalNAc
# Outline: as §1
# Gal3S(b1-3)GlcNAc = biological target: Gal3S(b1-3)GlcNAc
# Outline: as §1
# [24] = biological target: Gal3S(b1-4)[Fuc(a1-3)]GlcNAc
# Outline: as §1
# [25] = biological target: GalNAc3S(b1-4)[Fuc(a1-3)]GlcNAc
# Outline: as §1
# [26] = biological target: GlcNAc(b1-3)Gal(b1-4)GlcNAc(b1-3)Gal(b1-4)GlcNAc(b1-3)Gal(b1-4)GlcNAc(b1-3)Gal(b1-4)GlcNAc(b1-2)Man(a1-3)[GlcNAc(b1-3)Gal(b1-4)GlcNAc(b1-3)Gal(b1-4)GlcNAc(b1-3)Gal(b1-4)GlcNAc(b1-3)Gal(b1-4)GlcNAc(b1-2)Man(a1-6)]Man(b1-4)GlcNAc(b1-4)[Fuc(a1-6)]GlcNAc
# Outline: as §1
# [27] = biological target: GlcNAc(b1-3)[GlcNAc(b1-6)]Gal(b1-4)GlcNAc
# Outline: as §1
# [28] = biological target: Man(a1-3)[Man(a1-6)]Man(b1-4)GlcNAc(b1-4)GlcNAc
# Outline: as §1
# [29] = biological target: Man(a1-3)[Man(a1-6)]Man(b1-4)GlcNAc(b1-4)[Fuc(a1-6)]GlcNAc
# Outline: as §1
# Man(a1-6)Man = biological target: Man(a1-6)Man
# Outline: as §1
# [30] = biological target: Neu5Ac(a2-3)Gal(b1-3)[Neu5Ac(a2-6)]GalNAc
# Outline: as §1
# [31] = biological target: Neu5Ac(a2-3)Gal(b1-4)GlcNAc
# Outline: as §1
# [32] = biological target: Neu5Ac(a2-3)Gal(b1-4)GlcNAc(b1-3)Gal(b1-4)GlcNAc(b1-3)Gal(b1-4)GlcNAc(b1-2)Man(a1-3)[Neu5Ac(a2-3)Gal(b1-4)GlcNAc(b1-3)Gal(b1-4)GlcNAc(b1-3)Gal(b1-4)GlcNAc(b1-2)Man(a1-6)]GalNAc
# Outline: as §1
# [33] = biological target: Neu5Ac(a2-3)Gal(b1-4)GlcNAc(b1-3)Gal(b1-4)GlcNAc(b1-6)[Gal(b1-3)]GalNAc
# Outline: as §1
# [34] = biological target: Neu5Ac(a2-3)Gal(b1-4)GlcNAc(b1-6)GalNAc
# Outline: as §1
# [35] = biological target: Neu5Ac(a2-3)GalNAc(b1-4)GlcNAc
# Outline: as §1
# [36] = biological target: Neu5Ac(a2-8)Neu5Ac(a2-3)Gal(b1-3)GalNAc(b1-4)[Neu5Ac(a2-3)]Gal(b1-4)Glc
# Outline: as §1
# [37] = biological target: Neu5Ac(a2-8)Neu5Gc(a2-3)Gal(b1-4)GlcNAc
# Outline: as §1
# [38] = biological target: Neu5Gc(a2-3)Gal(b1-4)GlcNAc
# Outline: as §1
# [39] = biological target: Neu5Gc(a2-3)Gal(b1-4)[Fuc(a1-3)]GlcNAc
# Outline: as §1
binder,measurement,setting,value
PX14343A-bvu-539-29-539 (Bacteroides vulgatus) (protein) DSLTESSSNTFWQTPDDALMALASCYDALQSNQLYNSDQYSLGPLYMDCISDNGGHFNWSGWMEGYDMAMGIHTPSSSIIGSYWKDCYEVISRCNVLIANIDRVDMDASQKAIYQAEAKTIRALMYINLTMTYQDVPFLTAPLTIDEAECEKTDRAAIVAHVMTDLQDAAEVLPQNASSRGHITKGAALSLLGRVALYNEKWDDAIAAYKQVQGLGYSLDPSYAKLFTQSGETSPEIIFAVRYEGPGMSEGAAFNAHWNTPLEAMNGTIDLADAYYCKDGKPTTDTKIAELNGGGGLDVSKPNPAHFENRDPRLYSTLFVPGMLWNGKGGIDTSASNPYANVYGGAAASLSTVYVYKYFDPTDTSNSWDNGQDFYVVRYAEVLLSLAEAMVQKGGYVYSDVTALVNEVRQRADVNMPTVEEVEGTSLSKDELLEVIKHERRVELAFEGLRLFDLYRWKELDKAVANIENERTMYGLAYEARKFNGERDYVWPLPTAELDTNKKLVQHDLWK,glycan array binding signal (z-score),[1],-0.271
same,glycan array binding signal (z-score),[2],-0.213
same,glycan array binding signal (z-score),[3],8.08
same,glycan array binding signal (z-score),[4],-0.083
same,glycan array binding signal (z-score),[5],-0.406
same,glycan array binding signal (z-score),[6],7.49
same,glycan array binding signal (z-score),[7],0.132
same,glycan array binding signal (z-score),[8],-0.292
same,glycan array binding signal (z-score),[9],-0.298
same,glycan array binding signal (z-score),[10],-0.338
same,glycan array binding signal (z-score),Fuc(a1-4)GlcNAc,-0.448
same,glycan array binding signal (z-score),[11],6.76
same,glycan array binding signal (z-score),Gal(a1-4)Gal(b1-4)GlcNAc,-0.281
same,glycan array binding signal (z-score),Gal(b1-3)GlcNAc,-0.258
same,glycan array binding signal (z-score),[12],-0.396
same,glycan array binding signal (z-score),[13],0.765
same,glycan array binding signal (z-score),[14],4.27
same,glycan array binding signal (z-score),[15],8.02
same,glycan array binding signal (z-score),[16],-0.116
same,glycan array binding signal (z-score),[17],0.489
same,glycan array binding signal (z-score),[18],1.35
same,glycan array binding signal (z-score),[19],6.18
same,glycan array binding signal (z-score),[20],3.38
same,glycan array binding signal (z-score),[21],2.78
same,glycan array binding signal (z-score),[22],9.28
same,glycan array binding signal (z-score),[23],-0.291
same,glycan array binding signal (z-score),Gal3S(b1-3)GlcNAc,-0.038
same,glycan array binding signal (z-score),[24],-0.121
same,glycan array binding signal (z-score),[25],-0.399
same,glycan array binding signal (z-score),[26],0.355
same,glycan array binding signal (z-score),[27],-0.27
same,glycan array binding signal (z-score),[28],-0.432
same,glycan array binding signal (z-score),[29],-0.297
same,glycan array binding signal (z-score),Man(a1-6)Man,-0.184
same,glycan array binding signal (z-score),[30],0.662
same,glycan array binding signal (z-score),[31],-0.373
same,glycan array binding signal (z-score),[32],8.35
same,glycan array binding signal (z-score),[33],-0.244
same,glycan array binding signal (z-score),[34],0.089
same,glycan array binding signal (z-score),[35],-0.142
same,glycan array binding signal (z-score),[36],-0.102
same,glycan array binding signal (z-score),[37],4.74
same,glycan array binding signal (z-score),[38],-0.254
same,glycan array binding signal (z-score),[39],-0.404
